Laboratory results reported in the supplement of paper PMC7411054.
Counter-ions that a name gives are not always drawn.

Experiments:
Settings in all cases: treatment time: 24 h
WPMY1-GM130-SQSTM1 [1] = experiment: lowest phenotypically active concentration; higher = less potent
Outline: (§1)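 Two criteria together defined phenotypic activity: deviation and reproducibility. Deviation meant ≥3 of 4 wells beyond the 95th percentile of Euclidean distances in solvent control wells, and reproducibility meant a median replicate Pearson correlation above the 95th percentile of non-replicates. Wells had been treated for 24 h at 0.3, 1, 3 or 9 µM in fifteen gene-edited A549, HepG2 and WPMY1 reporter lines before live imaging.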

A549-ACTB-RAB5A = experiment: phenotypically active (imaging signature differs from DMSO and reproducible) at any of 0.3-9 uM (binary (1 = active, 0 = inactive)); higher = active
Outline: as §1

A549-CANX-COX4 = experiment: as above
Outline: as §1

A549-GM130-SQSTM1 [2] = experiment: as above
Outline: as §1

A549-TP53BP1-CLTA = experiment: as above
Outline: as §1

A549-TUBA1B-RELA = experiment: as above
Outline: as §1

HepG2-ACTB-RAB5A = experiment: as above
Outline: as §1

HepG2-CANX-COX4 [3] = experiment: as above
Outline: as §1

HepG2-GM130-SQSTM1 [4] = experiment: as above
Outline: as §1

HepG2-TP53BP1-CLTA = experiment: as above
Outline: as §1

HepG2-TUBA1B-RELA = experiment: as above
Outline: as §1

WPMY1-ACTB-RAB5A = experiment: as above
Outline: as §1

WPMY1-CANX-COX4 = experiment: as above
Outline: as §1

WPMY1-GM130-SQSTM1 [5] = experiment: as above
Outline: as §1

WPMY1-TP53BP1-CLTA [6] = experiment: as above
Outline: as §1

WPMY1-TUBA1B-RELA = experiment: as above
Outline: as §1

HepG2-GM130-SQSTM1 [7] = experiment: lowest phenotypically active concentration; higher = less potent
Outline: as §1

HepG2-CANX-COX4 [8] = experiment: as above
Outline: as §1

WPMY1-TP53BP1-CLTA [9] = experiment: as above
Outline: as §1

A549-GM130-SQSTM1 [10] = experiment: as above
Outline: as §1

| Compound | lowest phenotypically active concentration (WPMY1-GM130-SQSTM1 [1]) | phenotypically active (A549-ACTB-RAB5A) | phenotypically active (A549-CANX-COX4) | phenotypically active (A549-GM130-SQSTM1 [2]) | phenotypically active (A549-TP53BP1-CLTA) | phenotypically active (A549-TUBA1B-RELA) | phenotypically active (HepG2-ACTB-RAB5A) | phenotypically active (HepG2-CANX-COX4 [3]) | phenotypically active (HepG2-GM130-SQSTM1 [4]) | phenotypically active (HepG2-TP53BP1-CLTA) | phenotypically active (HepG2-TUBA1B-RELA) | phenotypically active (WPMY1-ACTB-RAB5A) | phenotypically active (WPMY1-CANX-COX4) | phenotypically active (WPMY1-GM130-SQSTM1 [5]) | phenotypically active (WPMY1-TP53BP1-CLTA [6]) | phenotypically active (WPMY1-TUBA1B-RELA) | lowest phenotypically active concentration (HepG2-GM130-SQSTM1 [7]) | lowest phenotypically active concentration (HepG2-CANX-COX4 [8]) | lowest phenotypically active concentration (WPMY1-TP53BP1-CLTA [9]) | lowest phenotypically active concentration (A549-GM130-SQSTM1 [10]) |
| --- | --- | --- | --- | --- | --- | --- | --- | --- | --- | --- | --- | --- | --- | --- | --- | --- | --- | --- | --- | --- |
| CCCN1C[C@H](CSC)C[C@@H]2c3cccc4[nH]cc(c34)C[C@H]21 [pergolide] | 9 µM | 0 (inactive) | 0 (inactive) | 0 (inactive) | 0 (inactive) | 0 (inactive) | 0 (inactive) | 0 (inactive) | 0 (inactive) | 0 (inactive) | 0 (inactive) | 0 (inactive) | 0 (inactive) | 1 (active) | 0 (inactive) | 0 (inactive) | – | – | – | – |
| O=C1C=C2C=C[C@@H]3C[C@@]2(O1)[C@H]1CCCCN31 [Securinine] | – | 0 (inactive) | 0 (inactive) | 0 (inactive) | 0 (inactive) | 0 (inactive) | 0 (inactive) | 0 (inactive) | 1 (active) | 0 (inactive) | 0 (inactive) | 0 (inactive) | 0 (inactive) | 0 (inactive) | 0 (inactive) | 1 (active) | 9 µM | – | – | – |
| CN1C(=O)CN=C(c2ccccc2)c2cc(Cl)ccc21 [diazepam] | – | 0 (inactive) | 0 (inactive) | 0 (inactive) | 0 (inactive) | 0 (inactive) | 1 (active) | 0 (inactive) | 0 (inactive) | 0 (inactive) | 0 (inactive) | 0 (inactive) | 0 (inactive) | 0 (inactive) | 0 (inactive) | 0 (inactive) | – | – | – | – |
| C[C@]12CC[C@H]3[C@@H](CCC4=CC(=O)CC[C@@]43C)[C@@H]1CC[C@@H]2O [testosterone] | 9 µM | 0 (inactive) | 0 (inactive) | 0 (inactive) | 0 (inactive) | 0 (inactive) | 0 (inactive) | 1 (active) | 0 (inactive) | 0 (inactive) | 0 (inactive) | 0 (inactive) | 0 (inactive) | 1 (active) | 0 (inactive) | 0 (inactive) | – | 3 µM | – | – |
| C[C@@H]1NCCc2cc(O)c(O)cc21 [Salsolinol hydrobromide] | 9 µM | 0 (inactive) | 0 (inactive) | 0 (inactive) | 0 (inactive) | 0 (inactive) | 0 (inactive) | 0 (inactive) | 0 (inactive) | 0 (inactive) | 0 (inactive) | 0 (inactive) | 0 (inactive) | 1 (active) | 0 (inactive) | 0 (inactive) | – | – | – | – |
| C[C@]12CC[C@H](O)C[C@H]1CC[C@@H]1[C@@H]2CC[C@]2(C)[C@@H](C3=CC(=O)OC3)CC[C@]12O [Digitoxigenin] | 1 µM | – | 1 (active) | – | 1 (active) | – | 1 (active) | 1 (active) | 1 (active) | 1 (active) | 1 (active) | 1 (active) | 1 (active) | 1 (active) | 1 (active) | 1 (active) | ≤ 0.3 µM | ≤ 0.3 µM | ≤ 0.3 µM | – |
| C[C@H]1CC[C@@H]2N(C1)C[C@H]1[C@@H]3C[C@H]4[C@@H](CC(=O)[C@H]5C[C@@H](O)CC[C@@]54C)[C@@H]3CC[C@H]1[C@]2(C)O [Imperialine] | – | 0 (inactive) | 0 (inactive) | 0 (inactive) | 0 (inactive) | 0 (inactive) | 0 (inactive) | 0 (inactive) | 0 (inactive) | 0 (inactive) | 0 (inactive) | 1 (active) | 1 (active) | 0 (inactive) | 0 (inactive) | 0 (inactive) | – | – | – | – |
| Cc1sc2c(c1C)C(c1ccc(Cl)cc1)=N[C@H](CC(=O)OC(C)(C)C)c1nnc(C)n1-2 | 9 µM | 0 (inactive) | 0 (inactive) | 0 (inactive) | 0 (inactive) | 0 (inactive) | 1 (active) | 1 (active) | 1 (active) | 0 (inactive) | 0 (inactive) | 0 (inactive) | 0 (inactive) | 1 (active) | 0 (inactive) | 1 (active) | 9 µM | 9 µM | – | – |
| CC[C@@H](CO)NC(=O)[C@@H]1C=C2c3cccc4c3c(cn4C)C[C@H]2N(C)C1 [methysergide] | – | 0 (inactive) | 0 (inactive) | 1 (active) | 0 (inactive) | 0 (inactive) | 0 (inactive) | 0 (inactive) | 0 (inactive) | 0 (inactive) | 0 (inactive) | 0 (inactive) | 0 (inactive) | 0 (inactive) | 0 (inactive) | 0 (inactive) | – | – | – | 9 µM |
| C[C@H]1C(=O)O[C@@H]2CCN3CC=C(COC(=O)[C@](C)(O)[C@]1(C)O)[C@H]23 [Monocrotaline] | – | 0 (inactive) | 0 (inactive) | 0 (inactive) | 0 (inactive) | 1 (active) | 0 (inactive) | 0 (inactive) | 0 (inactive) | 0 (inactive) | 0 (inactive) | 0 (inactive) | 0 (inactive) | 0 (inactive) | 0 (inactive) | 0 (inactive) | – | – | – | – |
| C[N+]12CCC(CC1)C(OC(=O)C(O)(c1ccccc1)c1ccccc1)C2 (centres undefined) [clidinium] | – | – | 0 (inactive) | – | 0 (inactive) | – | 0 (inactive) | 0 (inactive) | 0 (inactive) | 0 (inactive) | 0 (inactive) | 0 (inactive) | 0 (inactive) | 0 (inactive) | 0 (inactive) | 0 (inactive) | – | – | – | – |
| Cc1c(C(=O)c2cccc3ccccc23)c2cccc3c2n1[C@H](CN1CCOCC1)CO3 [WIN 55,212-2 mesylate] | 9 µM | 0 (inactive) | 0 (inactive) | 1 (active) | 0 (inactive) | 0 (inactive) | 0 (inactive) | 0 (inactive) | 1 (active) | 0 (inactive) | 0 (inactive) | 1 (active) | 1 (active) | 1 (active) | 1 (active) | 0 (inactive) | 9 µM | – | 9 µM | 9 µM |
| N[C@@H]1C[C@H]1c1cc(F)cc(F)c1OCc1ccccc1 | 9 µM | 0 (inactive) | 0 (inactive) | 0 (inactive) | 0 (inactive) | 0 (inactive) | 0 (inactive) | 0 (inactive) | 0 (inactive) | 0 (inactive) | 0 (inactive) | 1 (active) | 0 (inactive) | 1 (active) | 1 (active) | 0 (inactive) | – | – | 9 µM | – |
| CN1[C@@H]2CC[C@H]1C[C@@H](OC(=O)[C@H](CO)c1ccccc1)C2 [Hyoscyamine (L)] | – | 0 (inactive) | 0 (inactive) | 0 (inactive) | – | 0 (inactive) | 0 (inactive) | 0 (inactive) | 0 (inactive) | – | 0 (inactive) | 0 (inactive) | 0 (inactive) | 0 (inactive) | – | 0 (inactive) | – | – | – | – |
| CCC(=O)O[C@](Cc1ccccc1)(c1ccccc1)[C@H](C)CN(C)C [propoxyphene] | – | – | 0 (inactive) | – | 0 (inactive) | – | 0 (inactive) | 0 (inactive) | 0 (inactive) | 0 (inactive) | 0 (inactive) | 0 (inactive) | 0 (inactive) | 0 (inactive) | 0 (inactive) | 0 (inactive) | – | – | – | – |
| C=C(C)[C@H]1Cc2c(ccc3c2O[C@@H]2COc4cc(OC)c(OC)cc4[C@@H]2C3=O)O1 [Rotenone] | 1 µM | – | 1 (active) | – | 1 (active) | – | 1 (active) | 1 (active) | 1 (active) | 1 (active) | 1 (active) | 1 (active) | 1 (active) | 1 (active) | 1 (active) | 1 (active) | ≤ 0.3 µM | ≤ 0.3 µM | ≤ 0.3 µM | – |
| CC[C@H]1CN2CCC1C[C@H]2[C@H](O)c1ccnc2ccc(OC)cc12 (some centres undefined) [Hydroquinine hydrobromide hydrate] | – | – | 0 (inactive) | – | 0 (inactive) | – | 0 (inactive) | 0 (inactive) | 0 (inactive) | 0 (inactive) | 0 (inactive) | 0 (inactive) | 0 (inactive) | 0 (inactive) | 1 (active) | 0 (inactive) | – | – | 9 µM | – |
| O=C1CCCN1CC#CCN1CCCC1 [Oxotremorine sesquifumarate] | – | – | 0 (inactive) | – | 0 (inactive) | – | 0 (inactive) | 0 (inactive) | 0 (inactive) | 0 (inactive) | 0 (inactive) | 0 (inactive) | 0 (inactive) | 0 (inactive) | 0 (inactive) | 0 (inactive) | – | – | – | – |
| c1ccc([C@@H]2C[C@H]2NC2CCNCC2)cc1 [GSK LSD 1 dihydrochloride] | 9 µM | 0 (inactive) | 0 (inactive) | 0 (inactive) | 0 (inactive) | 0 (inactive) | 0 (inactive) | 0 (inactive) | 0 (inactive) | 0 (inactive) | 0 (inactive) | 0 (inactive) | 0 (inactive) | 1 (active) | 0 (inactive) | 0 (inactive) | – | – | – | – |
